Reference: the supplement of paper PMC12632987
Whole data set: some 2,300 sequences, median “median log2 fold change of GCK-ALFA target abundance (FLAG IP / Myc IP barcode read proportion)” near 0.095, cut for the lowest 2% near -0.47. The entries come from a sample that favours the lowest values as a whole.

B1: LC3A_147_484 (protein)
chain: MRVYVDVLVDDEETAEELVRLMEATVEELRAQGIRVELRVEIEEVEPGVYFVEIEVEIEAETEEEEQAAAQRVIDALEAFDEANKDRVLGTLISVEREER
B2: LC3A_132_312 (protein)
chain: MEEKYAEIKARLDALLDEAAANIKDKAKVQALLKEIKALLEEAEKELTPEQVAELYDYVADRLDALSQQALAAGQEDVALDLDAASIEAASRSLEAEKKI
B3: LC3A_free_8_2551 (protein)
chain: NSQEFAEKVSEIIDEAEEKVKKILTENGVDREKRLLLELLFGEIIIEVISLRDKSKEEIAKAAKEGLEEVKEEAESLDEETKAKVNAVIDEAEAKIEALL
B4: LC3A_28_1011 (protein)
chain: MSLIEKTKEEAKKAIEEAKKGEDAFLEVEITEEATEEEVKEVLEIIEETAEEISKIENVKLYIVVDFDGDQEKLDLITDGLEEIEEKYPNVSSIIAYDEK
B5: LC3A_28_1012 (protein)
chain: MSLIEATKKEAKAAIEEAKKGEDAFLEVTITEEATEEEVKEVLKIIEETAEEISKIPNVKLYVVIDFDGSQEKLDIITDRMEEIEKKYPNVSVVIAYDEK
B6: LC3A_28_1147 (protein)
chain: SAEVEAAKKQIDEDAEKDKNEEEVYLNVTITSSMTKEEVEEIMDHVEEVVEKLKDKKKIYVVVTFTEPVSQEVLDTALEKGDEIEKKFPKVDVIVALPEY
B7: LC3A_28_1154 (protein)
chain: SANVEAAKKQIDEDAEKDKDEEEVYLNVTITSEDTVEEAKEIMEHVEEVVEKLKDKKKIYVVITFEEPVSQEVLDTVLEKAEEIEKKFPNVSVIIALPED
B8: LC3A_28_1155 (protein)
chain: SAEVEEAKKLIDEDAERDKDEEEVYLEVKITSSVTVEEAREIMDHVEEVVEKLKDKKKIYVVVTFEEPVSQEVLDEVLRRAEEIEEKFPNVDVIIALPED
B9: LC3A_free_8_2523 (protein)
chain: ASQAFADAAVKILDELEEKLVKLLKEKGASRLDILEAELLVGSIIAEVISLVDESIEAILKSIKEGLEELVEELEEHKEEVTKLANEALKKIEEKAKELK
B10: LC3A_3_1539 (protein)
chain: LEEEIEAALALLREAGASEETLAAFREAAEALLERGYEEALRELIRETRELIDAPSELLLAFFEEVLALVRTSDLSEEELIAEIRRIARTTRNEAEIEEL
B11: LC3A_62_2043 (protein)
chain: MYLATVDVDILAKDEEAAEKIYEEIKKKLEELKKKDPNIKYEVKLDKENKYVSVTVTYEAETLEEAEKKAQEIEDELDEILEKNEDLIKAALISREITKL
B12: LC3A_28_882 (protein)
chain: SKALESAEKALEEVKKAVEAGDKEPLVLEVEAPSDEENTEKFLKLLEELAKEASKLPGVTIIVNIDSSVSQELRDKIIDKAEELEKKYPNVTIIIALPED
B13: LC3A_147_504 (protein)
chain: VKLEVYIDIITKNATEEVKEFVKEIEKELKEKGFEVKVKIKIEKLDEDTDYIEIEIEIKAETEEKAKEAANYIIDKFEEFEEKNKDKILGSLISVEIEKE
B14: LC3A_132_266 (protein)
chain: SEELFEKALEELKEILDKIVEALKAGEDPSPLINELYEKAKEYAKKLSLEETEKLVEETIEYAEKLFKERLDPNDEEAIRTLDIIEMLLEGVLIEKELES
B15: LC3A_132_267 (protein)
chain: SEELFEEALEELKEILDKIVDLLKAGKDPSPAITELYNTALEYSEKLSLEETEELVEKTIEYAEKLFAERLDPNDVEARRTLDIIEMLLEGVLIEKELRS
B16: LC3A_132_308 (protein)
chain: GEELAKKLIEIAKEALRLVKEDDSKEEEVLELLREAKELMEKLAKEASPELAAKTFEEVEEILIEISRLAAKKGWDEVSDEAFALAAEAAQLKSDAKKKL
B17: LC3A_free_46_2355 (protein)
chain: VKAEILIDLLHEDEEVLKKAVEEIKKAAKEIAKKYGLKVEIKEEISKLPDGSYYAEIEITLTGETKEKLEKAVTELINKIDEIAKKYNVAAIISYEIIEE
B18: LC3A_free_46_2426 (protein)
chain: VDIDVDLLLEGDDEEKLKAAVEEIKEAFKKIAEEYNAELEIEVEFSTDPDGNHFAHINIKITSDDLETQQKIANESIDSIDKIAEKYGVSYIISVDIEKK
B19: LC3A_17_555 (protein)
chain: MEELKKELEELLKELEKLVKELEKYDPEAAKKLKEKLKEAKKALEKGDLKKALKILKEVAEEAAEVFDSLEHIDPELMSILSMEAEGLLIEALSLEEKLE
B20: LC3A_17_554 (protein)
chain: SEELKEEIKRLLEELEALVEELEKYDPEAAKELRKKLEEAKKALEEGDLEEALKILKEVAEEAAERWDSLEHIDPERMSILSMEAEGLLIEALSLEEKLE
B21: LC3A_28_1027 (protein)
chain: SAAEKAIEKAREEARKQKAEGKDIYVTIEVTSSTTLEDAKTIVEGIREIVEEFKDEKNINIIIDVERGVSQEVIDTLADGAEEIEKEYPNVNIIIALEEE
B22: LC3A_127_175 (protein)
chain: ELEELLKKLLEVAEELSEELSKPDADLEEIERLVKEAIELAKKALELDPRAEPILEAAEEIKKQLEQYKKAPEEKKEELREHMEMLAESLIIEIESLLLR
B23: LC3A_23_616 (protein)
chain: MYKVEIIVDIIVPKEEAEKVEKDLLETINKVLEKNKSKIKEYKIEVEKEELEDGTVLLTIKVTIIYDGNKEEAEELANELVSAIDKTAPDAVISAEVSKI
B24: LC3A_141_376 (protein)
chain: KEVEFELEAKGETPEEVVEKMDELEEKVLKAYEELGGGKVKVKVTLTLTNRETGEVKVVEEEFVGDKETIEMLLDGFLIEAASAVMRAPTDVKLKVVLEK
B25: LC3A_28_1118 (protein)
chain: SLAEKVIKAFEKQVEAAIASGEETLIEVEVSPELSQEEVEKLAKKMAEYAKKAAEKLKVSVLVSVEKGVSQEKIDIIADEAEKVEEEYPNVNVIIALEEE
B26: LC3A_3_1420 (protein)
chain: MEEELERALEELREAGWSEETLEALREVVEALLERGAEEEARRVLELVLENKDISSEDLLEVLREVLELLKTPGVSPEEAVERLEELLRIARNEQEIEEL
B27: LC3A_free_0_2100 (protein)
chain: MVTKVEVLGIIPDKSAKEAAEAIKEKLEEYGKKLSEEKGWKVTVELTEVDGSYVITVTIEGEGMSIEEGLEIADEIADLIEELAKEHGVEVTIYESVYEE
B28: LC3A_147_496 (protein)
chain: ATVEVDVLVKDKEAAEKVVEEFKKLVEKLKKQGIEVELEVEIEQISPDTWYVKITIKIKAKTEEEEKKVANEVVDEIEKIEEKYKDKILASLISVEIEEK
B29: LC3A_147_465 (protein)
chain: KKYEVVLDVLVKDLTPELLKDFEELAEEIKEKFPDAEVELKVETDPEDPSLTLVTLTVTVDTEEDAEKILDFLDEKEEELEKKYSDQILASMISKQEVEP
B30: LC3A_147_464 (protein)
chain: MKYRVELDVLVKNLTPELLADFEELAEEIKKKFPDAEVELKVETDPEDPSLSLVTLTVTVDTEEDAKKIEDFLDKKLEELEKKYKDQILASMISREKVEP

These binders were tested against MAP1LC3A, Q9H492 (assay: median log2 fold change of GCK-ALFA target abundance (FLAG IP / Myc IP barcode read proportion) (log2 ratio); each designed protein is fused to an ALFA-tag nanobody in HEK293 cells to bring the named protein to FLAG-tagged glucokinase (GCK); Myc marks an untargeted standard; higher = target protein stabilised (more abundant)). Conditions: target protein: 3xFLAG-MCP-GCK-ALFA reporter; HEK293 landing pad (RPLP).
Outline: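 Binders fused to an ALFA nanobody were recombined as a library into HEK293 landing-pad cells, which were induced with 2 μg mL^−1 doxycycline and then transfected to express a FLAG-tagged target and a Myc-tagged standard. After 48 h, circular RNA barcodes recovered by anti-FLAG and anti-Myc immunoprecipitation of lysates were reverse transcribed, amplified and sequenced. Each binder's target abundance is the median log2 ratio of FLAG to Myc barcode read proportions, from barcodes present at ≥10^−7 in both replicates, binders carrying ≥3 barcodes per replicate, a 10^−6 pseudocount and pooled replicates.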

| Binder | median log2 fold change |
| --- | --- |
| B1 | -0.559 |
| B2 | 0.361 |
| B3 | -0.172 |
| B4 | -0.21 |
| B5 | -0.527 |
| B6 | -0.475 |
| B7 | -0.142 |
| B8 | -0.446 |
| B9 | -0.0394 |
| B10 | 0.318 |
| B11 | 0.16 |
| B12 | -0.094 |
| B13 | -0.32 |
| B14 | 0.165 |
| B15 | -0.528 |
| B16 | 0.14 |
| B17 | -0.335 |
| B18 | 0.0526 |
| B19 | -0.476 |
| B20 | 0.24 |
| B21 | 0.173 |
| B22 | 0.0944 |
| B23 | -0.672 |
| B24 | -0.00697 |
| B25 | -0.00261 |
| B26 | 0.3 |
| B27 | -0.121 |
| B28 | -0.154 |
| B29 | -0.192 |
| B30 | -0.487 |
